Compound activity deposited in PubChem BioAssay by Broad Institute.
Shown is part of a subset that was picked to be rich in hits.
miR122 inh: miR-122 sensor activation; Huh7 psiCHECK-miR122 Renilla luciferase sensor, 48 h; activation, % at 12.5 µM; hit rate 0.14% among 340,000;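 active = mean activation of 30% or more, with every replicate also reaching 30%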;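 note: 0% = median of neutral control wells and 100% = median of positive control wells; higher luciferase signal means stronger suppression of miR-122 activity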
* marks the source's active call; other numbers are inactive results.

SMILES	miR122 inh
C[C@@H]1CN([C@H](C)CO)C(=O)c2cc(-c3ccc(C#N)cc3)cnc2O[C@H]1CN(C)CC1CCOCC1	4
CCCC#Cc1ccc2c(c1)O[C@H](CN(C)C(=O)c1cccnc1)[C@H](C)CN([C@H](C)CO)S2(=O)=O	11
CC(C)CC#Cc1cnc2c(c1)C(=O)N([C@@H](C)CO)C[C@@H](C)[C@H](CN(C)C(=O)Cc1ccccc1)O2	6
Cc1ccc(-c2cnc3c(c2)C(=O)N([C@H](C)CO)C[C@@H](C)[C@H](CN(C)CC2CCCCC2)O3)cc1	32*
CC(C)CC#Cc1ccc([C@H]2[C@@H](CO)N3CCCCN(S(=O)(=O)Cc4ccccc4)C[C@H]23)cc1	35*
C[C@@H]1CN([C@H](C)CO)C(=O)c2cc(C#CC3(O)CCCC3)cnc2O[C@H]1CN(C)S(=O)(=O)c1ccc(F)cc1	-1
CO[C@@H]1CN(C)C(=O)c2ccc(NC(=O)Nc3ccc(F)cc3)cc2OC[C@H](C)NC[C@H]1C	-3
C[C@@H]1CN([C@@H](C)CO)C(=O)c2cc(-c3cncnc3)cnc2O[C@H]1CN(C)Cc1ccccc1	-4
CCN(CC)c1ccc(C(=C2C=CC(=[N+](CC)CC)C=C2)c2ccc(N(CC)CC)cc2)cc1	38*
O=C(Cn1c(=O)c2ccccc2n(CC(=O)N2CCCCC2)c1=O)N1CCCCC1	60*
COCC(=O)N(C)C[C@@H]1Oc2cc(-c3cncnc3)ccc2S(=O)(=O)N([C@@H](C)CO)C[C@H]1C	0
C[C@H](CO)N1C[C@H](C)[C@@H](CN(C)Cc2ccncc2)Oc2ncc(-c3cncnc3)cc2C1=O	-16
C[C@@H]1CN([C@H](C)CO)C(=O)c2cc(C#CC3(O)CCCC3)cnc2O[C@H]1CN(C)S(=O)(=O)c1cccc(F)c1	6
CC(C)C#Cc1cnc2c(c1)C(=O)N([C@@H](C)CO)C[C@H](C)[C@H](CN(C)Cc1ccccn1)O2	3
CN(C[C@H]1N[C@@H](CO)[C@H]1c1ccc(-c2ccccc2)cc1)C(=O)C1CCC1	42*
C[C@H](CO)N1C[C@H](C)[C@@H](CN(C)C(=O)Nc2ccc(F)cc2)Oc2ncc(-c3cccnc3)cc2C1=O	0
COCC(=O)N(C)C[C@H]1Oc2cc(-c3cccc(F)c3)ccc2S(=O)(=O)N([C@H](C)CO)C[C@@H]1C	-9
CCCNC(=O)Nc1ccc2c(c1)OC[C@@H](C)NC[C@H](C)[C@@H](OC)CN(C)C2=O	-2
COc1ccccc1-[n+]1c(C)cc(/C=C2\Sc3ccccc3N2C)cc1C	69*
N#CCc1c(C#N)c(N)nc(N2CCN(S(=O)(=O)c3ccccc3)CC2)c1C#N	36*
CC(C)C#Cc1ccc2c(c1)O[C@H](CN(C)C(=O)c1ccncc1)[C@H](C)CN([C@H](C)CO)S2(=O)=O	53*
COc1cccc(NC(=O)N(C)C[C@@H]2Oc3ncc(C#Cc4ccccc4)cc3C(=O)N([C@@H](C)CO)C[C@H]2C)c1	4
CNC(=O)C[C@@H]1CC[C@@H]2[C@@H](COc3ccc(NC(=O)c4ccccc4F)cc3C(=O)N2C)O1	53*
C[C@H](CO)N1C[C@H](C)[C@H](CN(C)Cc2ccccn2)Oc2cc(-c3ccncc3)ccc2S1(=O)=O	6
C[C@H](CO)N1C[C@H](C)[C@H](CN(C)Cc2ccccc2C(=O)O)Oc2ncc(C3=CCCCC3)cc2C1=O	0
SMILES	miR122 inh
C[C@@H]1CN([C@H](C)CO)C(=O)c2cc(-c3cccc(F)c3)cnc2O[C@@H]1CN(C)C(=O)c1ccccn1	0
C[C@H]1CN([C@@H](C)CO)C(=O)c2cc(-c3cccnc3)cnc2O[C@@H]1CN(C)S(C)(=O)=O	-18
CNc1nc(NCC2CCCCC2)c2sccc2n1	43*
CC(C)C#Cc1ccc2c(c1)O[C@H](CN(C)C(=O)NC(C)C)[C@@H](C)CN([C@H](C)CO)S2(=O)=O	-88
C[C@@H]1CN([C@@H](C)CO)C(=O)c2cc(C#CC3(O)CCCC3)cnc2O[C@H]1CN(C)Cc1cncnc1	-1
C/C=C/c1ccc2c(c1)O[C@H](CN(C)C(=O)CC1CC1)[C@@H](C)CN([C@@H](C)CO)S2(=O)=O	-4
C[C@@H]1CN([C@@H](C)CO)C(=O)Cc2cc(NC(=O)Nc3ccc(C(F)(F)F)cc3)ccc2O[C@@H]1CN(C)C(=O)Nc1cccc2ccccc12	-265
COc1ccccc1C(=O)Nc1ccc2c(c1)C(=O)N(C)[C@H]1CC[C@H](CC(=O)NCc3ccc(Cl)c(Cl)c3)O[C@H]1CO2	-308
C[C@@H]1CN([C@@H](C)CO)C(=O)c2cccc(NC(=O)Nc3ccc(F)cc3)c2O[C@H]1CN(C)Cc1ccc(C(F)(F)F)cc1	-91
CCCN(C)C[C@@H]1Oc2ncc(-c3ccccc3OC)cc2C(=O)N([C@H](C)CO)C[C@H]1C	9
C[C@H]1CN([C@@H](C)CO)C(=O)c2cccc(NC(=O)NC3CCCCC3)c2O[C@@H]1CN(C)Cc1ccc(C(F)(F)F)cc1	-121
